PRMT1 inh = PRMT1 (human) inhibition, primary screen; recombinant PRMT1, activity-based probe fluorescence polarization; 370,000 compounds, 1.3% hits; inhibition, % at 2.79 µM; AID 652257;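 active = inhibition above about 21% made by adding two undisclosed values, limit read from the data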
M18AAP inhibitor = blocks P. falciparum M18 aspartyl aminopeptidase; recombinant PfM18AAP, H-Glu-NHMec fluorogenic cleavage; inhibition, % at 7.35 µM; 290,000 compounds, 1.2% hits; AID 1822;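 active = inhibition above the campaign mean inhibition over all tested compounds plus 3 SD, cut at about 28% in these data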;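 note: 0% = plate median of test compound wells and 100% = 2 mM ZnCl2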
MBD2 DNA inh = blocks human MBD2 binding to methylated DNA; inhibition, % at 4.4 µM; 370,000 compounds, 0.31% hits; Q9UBB5; TR-FRET, MBD2 binding to methylated oligonucleotide; in the data active = inhibition above about 13%
Target sequence (Q9UBB5 whole entry, looked up): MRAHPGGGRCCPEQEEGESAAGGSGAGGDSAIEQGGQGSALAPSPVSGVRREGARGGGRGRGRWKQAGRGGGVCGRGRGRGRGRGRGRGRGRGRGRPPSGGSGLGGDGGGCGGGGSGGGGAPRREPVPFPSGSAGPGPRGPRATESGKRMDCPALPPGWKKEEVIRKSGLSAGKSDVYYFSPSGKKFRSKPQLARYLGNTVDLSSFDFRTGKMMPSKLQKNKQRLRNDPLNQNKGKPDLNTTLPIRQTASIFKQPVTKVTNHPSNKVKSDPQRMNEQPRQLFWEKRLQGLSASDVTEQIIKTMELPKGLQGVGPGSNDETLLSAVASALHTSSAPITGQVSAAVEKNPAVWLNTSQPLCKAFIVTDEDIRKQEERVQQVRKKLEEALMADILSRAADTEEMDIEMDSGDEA
UHRF1 binding = blocks human UHRF1 binding to methylated DNA; UHRF1 binding to methylated oligo, TR-FRET; Q96T88; inhibition, % at 4.4 µM; 370,000 compounds, 0.75% hits; AID 687016; in the data active = inhibition above about 21%;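 note: UHRF1 SRA domain binding a hemimethylated CpG hairpin DNA probe; 0% = median of test compound wells and 100% = reference inhibitor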
PfG6PD inh = PfG6PD (Plasmodium falciparum) enzyme inhibition; PfGluPho enzyme, NADPH resazurin-diaphorase fluorescence; inhibition, % at 20 µM; 350,000 compounds, 0.78% hits; AID 504690;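 active = inhibition reaching at least a set limit at 20 µM in the primary screen, cut at about 59% in these data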;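 note: 0% = DMSO wells with substrate and 100% = DMSO wells lacking glucose-6-phosphate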
Numbers without * were called inactive; x = no result shown. Sampled rows, rich in hits. Any-hit rate of the full collection: about 3.3%.

SMILES	PRMT1 inh	M18AAP inhibitor	MBD2 DNA inh	UHRF1 binding	PfG6PD inh
COc1cccc(NC(=O)C2CCCN2C(=O)Nc2cccc(F)c2)c1 (stereo not drawn)	1	3	3	63*	-12
O=C(NC1CCN(Cc2ccccc2)CC1)c1cn(-c2ccccc2)nc1-c1cccnc1	-3	x	-3	-1	3
CC(=Nc1cccc(O)c1)c1sc2ccccc2c1O	20	31*	1	1	-9
Cc1nc2ccc(NC(=O)c3cc(Cl)ccc3F)cc2c(=O)[nH]1	-3	x	1	-2	x
CCN(CC)CCNc1ncnc2c1sc1nc(N3CCCC3)c3c(c12)CC(C)(C)OC3	-4	6	7	23*	11
CCn1c2ccccc2c2nnc(SCc3ccc(C(=O)OC)o3)nc21	24*	-7	-10	1	27
Cc1c(N2C(=O)/C(=C/c3cccc4ccccc34)SC2=S)c(=O)n(-c2ccccc2)n1C	8	11	-2	31*	-13
Cc1ccc(S(=O)(=O)N2CCC(=O)N(CCOC(=O)Nc3ccc(C)c(C)c3)CC2)cc1	1	7	-3	0	13
CCCN(CCC)C(=O)c1ccc2c(c1)N(Cc1ccccc1)C(=O)CS2=O (stereo not drawn)	24*	11	-2	-1	20
CNc1ccc(Br)cc(C(=O)/C=C/c2ccc(Cl)cc2Cl)c1=O	22*	18	3	-1	25
O=C(O)CC(Sc1ccc(Cl)cc1)C(=O)Nc1ccccc1 (stereo not drawn)	1	x	2	-1	x
CCN1CCN(C(=S)Nc2ccc(Cl)cc2)CC1	-1	-6	1	-1	0
CC(Sc1nnc(Cc2ccccc2)o1)C(=O)NC1(C#N)CCCCC1 (stereo not drawn)	4	x	2	24*	-7
O=[N+]([O-])c1ccc(Nc2ccccc2)c2nonc12	1	-7	-24	-28	-13
CN(CCO)c1ccc2c(c1)Oc1ccccc1CN(Cc1cn(Cc3ccc(F)cc3)nn1)S2(=O)=O	-3	x	2	5	x
Cc1ccc(NC(=O)CSc2ncnc3ccccc23)cc1S(=O)(=O)N1CCOCC1	12	4	-4	-1	0
COc1cc(CNc2cccc3c2S(=O)(=O)N([C@H](C)c2ccccc2)C[C@@H](COCc2ccccc2)O3)cc(OC)c1OC	0	x	-3	-3	x
C/C(=N/NC(=O)CSc1nc2ccccc2n1C)c1ccc(O)cc1	1	9	2	-4	8
COC(=O)C1=C(C)N(Cc2cccc(C(F)(F)F)c2)C(=NCc2ccc(C(F)(F)F)cc2)NC1c1cccc(C(F)(F)F)c1 (stereo not drawn)	-3	x	-1	-3	x
O=C(C(=O)N1CCC(CNS(=O)(=O)c2ccc(F)cc2)CC1)c1cc2ccccc2o1	-6	x	-5	-4	x
COC(=O)C1CN(Cc2cn(Cc3ccc(Cl)cc3)nn2)CCS(=O)(=O)N1Cc1ccc(Cl)cc1 (stereo not drawn)	-2	x	11	15	x
CCC(c1c[nH]c2ccccc12)c1cn(C)c2ccccc12 (stereo not drawn)	-1	x	-1	-1	x
COc1cc2c(ccc3cc(OC)c(OC)c(O)c32)cc1O	0	x	27*	52*	17
CC(=O)C1=C(C)NC(=S)NC1c1ccc(F)cc1 (stereo not drawn)	3	x	-1	-2	x
COc1ccccc1C1C(C(C)=O)=C(C)N=c2s/c(=C\c3cc(OC)c(OC)c(OC)c3)c(=O)n21 (stereo not drawn)	1	-8	0	2	13
SMILES	PRMT1 inh	M18AAP inhibitor	MBD2 DNA inh	UHRF1 binding	PfG6PD inh
O=C(O)c1ccc(N/N=C2/CCSc3ccc(F)cc32)cc1	2	29*	-1	0	-6
CCN(CC#CCC(O)(c1ccccc1)c1ccccc1)C(C)C	3	-6	-1	3	-8
Cc1ccc2c(c1)sc[n+]2Cc1ccccc1	64*	27	-3	-5	45
O=c1[nH]c2ccccc2cc1CN(Cc1ccco1)S(=O)(=O)c1ccc(F)cc1	1	-6	10	23*	20
Cc1cc(NC(=O)CCC(=O)N(C(C(=O)NC(C)(C)C)c2ccccc2Cl)C(C)(C)C)no1 (stereo not drawn)	2	-5	6	25*	6
O=S1(=O)CC(N2CCCC2)CN1Cc1cn(Cc2ccc(C(F)(F)F)cc2)nn1 (stereo not drawn)	-1	x	-2	3	x
Oc1c(C=NCc2ccncc2)sc2ccccc12	63*	13	0	-3	16
O=C(NC1CCN(S(=O)(=O)c2ccc(Cl)cc2)CC1)c1cccnc1	3	1	10	31*	2
CCn1cc(CCC(=O)NCc2ccccc2OC)c2ccccc21	-3	0	4	22*	-12
Cc1ccc(S(=O)(=O)N2CCOCC2)cc1NC(=O)CNCc1ccccn1	4	-1	0	27*	-11
O=C(CCCN1CCOCC1)c1ccc2c(c1)OCCO2	-1	3	1	2	3
Oc1ccc(C(=S)N2CCCCCC2)cc1	1	-5	-4	-2	-21
COc1ccc2nccnc2c1[N+](=O)[O-]	-5	3	-6	30*	1
O=C(O)c1ccccc1CSC1=NCCS1	21*	-2	3	3	7
COc1ccc(N2CC(C(=O)N/N=C/c3ccc(C)cc3)CC2=O)cc1 (stereo not drawn)	0	6	9	24*	-3
O=C1CC(c2ccccc2)Cc2nc3ncnn3cc21 (stereo not drawn)	8	28*	4	3	5
C=COC(=O)CSc1nc(-c2cccs2)ccc1C#N	6	12	-5	-2	-11
O=c1[nH]c(=S)n(-c2ccc(Br)cc2)c2ncccc12	0	x	-4	1	6
Cc1ccc2occ(/C=N/NC(=O)c3ccc(O)cc3)c(=O)c2c1	2	9	-2	-1	-3
CCOC(=O)c1sc2nc(C)cc(C)c2c1N	0	2	-5	-2	10
Clc1ccc([C@H]2OC[C@@]3(CNCc4ccccn4)CS[C@H](c4ccc(Cl)cc4)N23)cc1	14	x	-6	-1	x
Cc1ccc(SC2CCN(C(=O)C3CCC(=O)N(C4CC4)C3)CC2)cc1 (stereo not drawn)	0	2	7	22*	-4
O=C(NCc1ccccn1)c1cc2n(n1)C(C(F)(F)F)CC(c1ccco1)N2 (stereo not drawn)	8	31*	4	0	-2
O=C(C1=C[C@@H](c2ccc3c(c2)OCO3)C[C@@H](OCc2ccc(CO)cc2)O1)N1CCOCC1	0	5	-5	-4	0
COc1ccc(Cc2c(-c3ccc(OC)c(OC)c3)nc3ccc(C)cn23)c(C)c1	3	x	7	24*	x
O=C(CCCN=C1NS(=O)(=O)c2ccccc21)OCC(=O)c1ccccc1	2	x	1	-3	-1
COc1ccc(Cc2nnc(NC(=O)C(C)C)s2)cc1	4	-19	12	30*	-4
COC(=O)c1sccc1NC(=O)Nc1ccccc1F	-2	-4	3	23*	2
COC(=O)[C@]12C[C@H](CC(=O)NCCC(C)C)C(=O)N(CCc3ccc(OC)c(OC)c3)C1=C[C@H](COCc1ccccc1)O[C@@H]2C	-3	x	-3	-1	x

Source: PubChem BioAssay (several laboratories)
